From ChEMBL document CHEMBL1961873, “Compounds: GSK PKIS; Assays: Nanosyn kinase panel” (2012)
Values joined by “and” are separate entries in the source; they are usually repeats but may differ in a detail not shown here. Equal values may be shown once.

How the values were obtained:
[1] = molecular target: Serine/threonine-protein kinase MRCK alpha (Homo sapiens) (UniProt Q5VT25); conditions: at 0.1 µM
[2] = molecular target: Serine/threonine-protein kinase MRCK alpha (Homo sapiens) (UniProt Q5VT25); conditions: at 1 µM
[3] = molecular target: Serine/threonine-protein kinase MRCK beta (Homo sapiens) (UniProt Q9Y5S2); conditions: at 0.1 µM
Sequence of Serine/threonine-protein kinase MRCK beta (Homo sapiens) (Q9Y5S2 whole entry): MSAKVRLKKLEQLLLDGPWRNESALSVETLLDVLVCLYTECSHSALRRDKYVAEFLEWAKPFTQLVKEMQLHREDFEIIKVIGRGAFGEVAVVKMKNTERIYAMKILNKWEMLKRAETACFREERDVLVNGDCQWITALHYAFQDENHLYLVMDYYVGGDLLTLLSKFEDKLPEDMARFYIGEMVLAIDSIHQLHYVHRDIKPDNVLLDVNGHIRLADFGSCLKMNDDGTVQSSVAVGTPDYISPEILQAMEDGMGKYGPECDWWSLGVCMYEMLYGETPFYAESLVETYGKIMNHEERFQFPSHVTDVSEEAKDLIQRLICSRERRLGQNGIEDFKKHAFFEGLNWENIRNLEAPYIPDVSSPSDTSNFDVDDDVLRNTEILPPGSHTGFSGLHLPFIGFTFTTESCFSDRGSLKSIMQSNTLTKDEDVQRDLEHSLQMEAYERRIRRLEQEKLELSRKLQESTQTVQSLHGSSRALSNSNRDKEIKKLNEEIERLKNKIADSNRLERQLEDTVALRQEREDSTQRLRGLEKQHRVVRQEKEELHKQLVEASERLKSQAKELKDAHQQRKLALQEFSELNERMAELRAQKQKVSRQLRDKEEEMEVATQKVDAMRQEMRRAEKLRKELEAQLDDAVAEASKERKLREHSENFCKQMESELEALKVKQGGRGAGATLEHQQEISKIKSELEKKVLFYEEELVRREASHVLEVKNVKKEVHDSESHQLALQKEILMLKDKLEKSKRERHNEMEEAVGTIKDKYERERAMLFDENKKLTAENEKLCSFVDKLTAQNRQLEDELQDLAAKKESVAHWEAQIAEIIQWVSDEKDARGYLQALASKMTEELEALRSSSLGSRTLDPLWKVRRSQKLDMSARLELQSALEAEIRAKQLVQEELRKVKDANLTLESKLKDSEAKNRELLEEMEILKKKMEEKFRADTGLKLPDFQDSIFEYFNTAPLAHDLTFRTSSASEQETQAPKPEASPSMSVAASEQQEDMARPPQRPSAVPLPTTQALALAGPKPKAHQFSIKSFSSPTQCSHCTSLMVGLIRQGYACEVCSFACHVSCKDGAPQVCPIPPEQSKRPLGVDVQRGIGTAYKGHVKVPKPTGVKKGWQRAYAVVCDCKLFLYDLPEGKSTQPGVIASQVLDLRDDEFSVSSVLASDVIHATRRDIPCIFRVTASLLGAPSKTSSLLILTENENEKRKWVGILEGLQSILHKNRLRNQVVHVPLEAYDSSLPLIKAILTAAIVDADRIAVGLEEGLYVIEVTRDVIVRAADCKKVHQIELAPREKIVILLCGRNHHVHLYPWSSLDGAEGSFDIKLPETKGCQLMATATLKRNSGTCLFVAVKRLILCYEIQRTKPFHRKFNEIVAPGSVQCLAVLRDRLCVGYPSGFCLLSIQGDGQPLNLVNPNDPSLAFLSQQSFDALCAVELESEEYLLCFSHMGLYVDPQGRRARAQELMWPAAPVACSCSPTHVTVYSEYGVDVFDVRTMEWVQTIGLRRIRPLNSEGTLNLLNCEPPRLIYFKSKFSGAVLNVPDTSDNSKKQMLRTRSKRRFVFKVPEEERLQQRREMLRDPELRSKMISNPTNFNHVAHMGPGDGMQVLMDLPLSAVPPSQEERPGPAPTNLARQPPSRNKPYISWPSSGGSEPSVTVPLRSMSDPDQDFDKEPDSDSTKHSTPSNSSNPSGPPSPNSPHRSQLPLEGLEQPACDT

[4] = molecular target: Serine/threonine-protein kinase MRCK beta (Homo sapiens) (UniProt Q9Y5S2); conditions: at 1 µM
[5] = molecular target: Ribosomal protein S6 kinase alpha-5 (Homo sapiens) (UniProt O75582); conditions: at 0.1 µM
[6] = molecular target: Ribosomal protein S6 kinase alpha-5 (Homo sapiens) (UniProt O75582); conditions: at 1 µM
[7] = molecular target: Ribosomal protein S6 kinase alpha-4 (Homo sapiens) (UniProt O75676); conditions: at 0.1 µM
Sequence of Ribosomal protein S6 kinase alpha-4 (Homo sapiens) (O75676 whole entry, looked up): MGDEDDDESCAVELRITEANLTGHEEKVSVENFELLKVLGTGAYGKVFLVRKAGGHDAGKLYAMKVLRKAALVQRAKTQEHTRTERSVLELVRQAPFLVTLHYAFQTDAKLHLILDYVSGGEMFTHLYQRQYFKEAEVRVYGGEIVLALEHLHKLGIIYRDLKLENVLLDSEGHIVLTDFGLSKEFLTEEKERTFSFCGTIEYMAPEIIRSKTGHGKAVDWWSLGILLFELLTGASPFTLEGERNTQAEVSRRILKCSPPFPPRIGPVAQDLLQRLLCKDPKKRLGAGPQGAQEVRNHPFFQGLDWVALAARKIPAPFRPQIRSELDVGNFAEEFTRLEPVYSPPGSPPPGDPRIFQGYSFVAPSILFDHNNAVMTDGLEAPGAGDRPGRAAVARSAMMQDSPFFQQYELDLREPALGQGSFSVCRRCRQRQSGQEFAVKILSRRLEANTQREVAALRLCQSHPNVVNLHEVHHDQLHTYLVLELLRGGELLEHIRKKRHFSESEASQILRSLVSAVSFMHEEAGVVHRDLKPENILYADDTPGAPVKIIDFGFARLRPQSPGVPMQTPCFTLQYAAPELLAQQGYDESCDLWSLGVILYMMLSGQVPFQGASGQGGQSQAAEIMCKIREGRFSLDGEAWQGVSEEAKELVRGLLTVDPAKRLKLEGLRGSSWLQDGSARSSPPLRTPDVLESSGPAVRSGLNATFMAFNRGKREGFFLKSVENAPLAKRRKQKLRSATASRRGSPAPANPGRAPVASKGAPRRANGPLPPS

[8] = molecular target: Ribosomal protein S6 kinase alpha-4 (Homo sapiens) (UniProt O75676); conditions: at 1 µM
[9] = molecular target: Ribosomal protein S6 kinase beta-1 (Homo sapiens) (UniProt P23443); conditions: at 0.1 µM
Sequence of Ribosomal protein S6 kinase beta-1 (Homo sapiens) (P23443 whole entry, looked up): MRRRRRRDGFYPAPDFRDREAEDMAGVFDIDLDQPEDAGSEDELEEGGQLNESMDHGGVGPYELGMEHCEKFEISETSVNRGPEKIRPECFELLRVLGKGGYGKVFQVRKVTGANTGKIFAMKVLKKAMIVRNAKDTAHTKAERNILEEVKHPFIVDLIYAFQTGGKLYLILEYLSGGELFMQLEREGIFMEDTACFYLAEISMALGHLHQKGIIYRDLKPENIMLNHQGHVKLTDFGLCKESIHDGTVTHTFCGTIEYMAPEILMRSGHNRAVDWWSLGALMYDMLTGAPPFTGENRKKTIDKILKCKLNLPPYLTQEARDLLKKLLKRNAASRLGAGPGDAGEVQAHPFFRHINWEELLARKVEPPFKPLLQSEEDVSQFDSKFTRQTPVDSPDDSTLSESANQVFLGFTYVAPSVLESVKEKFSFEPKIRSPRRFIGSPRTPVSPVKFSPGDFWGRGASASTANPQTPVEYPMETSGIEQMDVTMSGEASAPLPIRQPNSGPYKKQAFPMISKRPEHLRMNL

[10] = molecular target: Ribosomal protein S6 kinase beta-1 (Homo sapiens) (UniProt P23443); conditions: at 1 µM

Sequence of Serine/threonine-protein kinase MRCK alpha (Homo sapiens) (Q5VT25 whole entry): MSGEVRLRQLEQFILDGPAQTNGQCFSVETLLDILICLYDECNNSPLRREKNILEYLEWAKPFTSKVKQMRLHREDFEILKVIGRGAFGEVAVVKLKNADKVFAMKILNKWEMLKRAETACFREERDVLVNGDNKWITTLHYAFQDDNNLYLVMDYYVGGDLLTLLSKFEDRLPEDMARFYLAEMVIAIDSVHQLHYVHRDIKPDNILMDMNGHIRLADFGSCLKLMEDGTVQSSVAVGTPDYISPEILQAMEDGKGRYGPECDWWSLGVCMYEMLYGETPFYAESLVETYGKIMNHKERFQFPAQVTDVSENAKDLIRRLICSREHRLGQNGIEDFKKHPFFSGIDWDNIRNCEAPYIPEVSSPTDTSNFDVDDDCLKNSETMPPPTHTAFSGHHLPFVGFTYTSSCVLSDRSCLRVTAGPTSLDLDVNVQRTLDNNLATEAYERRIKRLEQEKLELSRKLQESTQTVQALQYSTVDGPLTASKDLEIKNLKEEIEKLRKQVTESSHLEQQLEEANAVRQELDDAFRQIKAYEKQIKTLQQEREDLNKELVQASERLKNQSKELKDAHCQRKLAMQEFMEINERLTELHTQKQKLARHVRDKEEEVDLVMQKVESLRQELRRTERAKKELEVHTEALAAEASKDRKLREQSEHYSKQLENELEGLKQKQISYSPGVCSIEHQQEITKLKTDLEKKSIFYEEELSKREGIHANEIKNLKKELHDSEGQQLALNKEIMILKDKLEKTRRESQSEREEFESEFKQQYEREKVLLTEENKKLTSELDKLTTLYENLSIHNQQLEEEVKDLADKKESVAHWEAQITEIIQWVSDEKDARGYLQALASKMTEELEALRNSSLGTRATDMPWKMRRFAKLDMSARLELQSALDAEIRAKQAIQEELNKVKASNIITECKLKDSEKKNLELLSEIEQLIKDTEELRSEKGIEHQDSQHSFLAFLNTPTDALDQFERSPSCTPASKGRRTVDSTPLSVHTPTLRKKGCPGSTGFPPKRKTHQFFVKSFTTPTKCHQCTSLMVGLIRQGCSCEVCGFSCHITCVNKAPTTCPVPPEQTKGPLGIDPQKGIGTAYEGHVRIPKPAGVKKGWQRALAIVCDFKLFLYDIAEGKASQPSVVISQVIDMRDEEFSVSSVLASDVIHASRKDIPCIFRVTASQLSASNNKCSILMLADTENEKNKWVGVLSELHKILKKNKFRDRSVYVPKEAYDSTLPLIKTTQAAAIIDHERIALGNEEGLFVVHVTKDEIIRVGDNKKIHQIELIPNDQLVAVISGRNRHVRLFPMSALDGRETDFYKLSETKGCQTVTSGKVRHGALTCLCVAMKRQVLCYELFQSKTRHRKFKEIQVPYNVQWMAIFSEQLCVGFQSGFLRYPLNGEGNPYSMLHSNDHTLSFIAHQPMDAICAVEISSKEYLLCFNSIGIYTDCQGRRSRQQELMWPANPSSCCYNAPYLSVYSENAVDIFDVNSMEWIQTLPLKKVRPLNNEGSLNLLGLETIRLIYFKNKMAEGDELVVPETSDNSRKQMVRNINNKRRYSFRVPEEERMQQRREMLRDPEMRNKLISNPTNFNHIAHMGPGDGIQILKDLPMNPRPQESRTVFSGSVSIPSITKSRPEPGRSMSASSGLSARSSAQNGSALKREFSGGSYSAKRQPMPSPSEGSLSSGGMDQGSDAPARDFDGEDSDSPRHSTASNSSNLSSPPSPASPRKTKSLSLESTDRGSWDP

How did the inhibition [1] turn out when `COc1ccccc1-c1cc(/C=C2\C(=O)Nc3ncc(Br)cc32)cc(Br)c1O` was run?
The inhibition was -0.66%.

And the inhibition [2]?
Its inhibition is -2.56%.

And the inhibition [3]?
The inhibition was -0.06%.

And the inhibition [4]?
The inhibition was -0.72%.

And the inhibition [5]?
Its inhibition is 3.42%.

What about the inhibition [6] of the same compound?
Its inhibition is 1.75%.

What about the inhibition [7] of the same compound?
Its inhibition is 1.76%.

What about the inhibition [8] of the same compound?
The inhibition was 6.3%.

And the inhibition [9]?
Its inhibition is 2.51%.

What about the inhibition [10] of the same compound?
The inhibition was 2.75%.

What does the source list for `Cc1nnc(-c2cccc(-c3ccc(C(=O)NCC4CC4)cc3)c2)o1`?
inhibition [1]: -0.4%; inhibition [2]: 2.11%; inhibition [3]: -0.19%; inhibition [4]: -0.8%; inhibition [5]: 4.52%; inhibition [6]: 3.95%; inhibition [7]: 3.13%; inhibition [8]: 3.75%; inhibition [9]: 1.6%; inhibition [10]: 3.46%

With `CS(=O)(=O)CCNCc1ccoc1-c1ccc2ncnc(Nc3ccc(OCc4ccccc4)cc3)c2c1` as the compound, how does the inhibition [1] read?
The inhibition was -1.71%.

What about the inhibition [2] of the same compound?
The inhibition was -3.38%.

What about the inhibition [3] of the same compound?
The inhibition was -0.65%.

What about the inhibition [4] of the same compound?
Its inhibition is -2.47%.

What about the inhibition [5] of the same compound?
Its inhibition is -0.3%.

And the inhibition [6]?
The inhibition was -2.16%.

What about the inhibition [7] of the same compound?
Its inhibition is 0.88%.

And the inhibition [8]?
The inhibition was -1.22%.

What about the inhibition [9] of the same compound?
Its inhibition is -1.12%.

What about the inhibition [10] of the same compound?
The inhibition was -1.32%.

How did the inhibition [1] turn out when `COc1ccc2ncn(-c3cc(O[C@H](C)c4ccccc4C(F)(F)F)c(C(N)=O)s3)c2c1` was run?
Its inhibition is -0.19%.

And the inhibition [2]?
The inhibition was 2.79%.

What about the inhibition [3] of the same compound?
Its inhibition is 0.61%.

What about the inhibition [4] of the same compound?
Its inhibition is 2.31%.

And the inhibition [5]?
The inhibition was -0.46%.

And the inhibition [6]?
Its inhibition is -0.11%.

And the inhibition [7]?
The inhibition was 0.7%.

What about the inhibition [8] of the same compound?
The inhibition was 2.33%.

And the inhibition [9]?
The inhibition was 0.7%.

And the inhibition [10]?
Its inhibition is -0.16%.

Which results are given for `N#Cc1cccc(Nc2ncc(-c3ccccc3)o2)c1`?
inhibition [1]: 0.38%; inhibition [2]: 2.09%; inhibition [3]: -1.64%; inhibition [4]: -0.28%; inhibition [5]: 1.22%; inhibition [6]: 2.21%; inhibition [7]: 1%; inhibition [8]: 2.71%; inhibition [9]: -0.53%; inhibition [10]: 1.42%

Which results are given for `COc1cccc(-n2ncc3c(N/N=C/c4ccc(C(=O)NCCN(C)C)cc4)ncnc32)c1`?
inhibition [1]: 2.1%; inhibition [2]: 7.78%; inhibition [3]: 2.49%; inhibition [4]: 8.24%; inhibition [5]: 3.26%; inhibition [6]: 8.01%; inhibition [7]: 1.32%; inhibition [8]: 4.69%; inhibition [9]: 4.61%; inhibition [10]: 20.9%

What does the source list for `Nc1nonc1-c1nc2cnccc2n1C1CC1`?
inhibition [1]: 4.84% and 5.86%; inhibition [2]: 35.7% and 40%; inhibition [3]: 7.62% and 9.27%; inhibition [4]: 41% and 42.7%; inhibition [5]: 75.6% and 71.7%; inhibition [6]: 82.3% and 76.5%; inhibition [7]: 44.6% and 48.9%; inhibition [8]: 75.1% and 74.5%; inhibition [9]: 66.6% and 68.6%; inhibition [10]: 89.3% and 88.8%

What does the source list for `CS(=O)(=O)CCNCc1ccc(-c2ccc3ncnc(Nc4ccc(OCc5cccc(C(F)(F)F)c5)cc4)c3c2)o1`?
inhibition [1]: 1.26%; inhibition [2]: 5.01%; inhibition [3]: 0.69%; inhibition [4]: 2%; inhibition [5]: 4.18%; inhibition [6]: 3.88%; inhibition [7]: 1.66%; inhibition [8]: 2.03%; inhibition [9]: 1.39%; inhibition [10]: 3.25%

Which results are given for `CN1CCC(C(=O)Nc2n[nH]c3nc(-c4ccc(O)cc4)c(Br)cc23)CC1`?
inhibition [1]: 2.05% and 4.4%; inhibition [2]: 21.6% and 19.5%; inhibition [3]: 1.99% and 0.84%; inhibition [4]: 12.8% and 12.7%; inhibition [5]: 1.62% and 0.25%; inhibition [6]: 3.91% and 1.49%; inhibition [7]: 2.85% and 1.78%; inhibition [8]: 5.51% and 1.19%; inhibition [9]: 0.96% and -0.21%; inhibition [10]: 2.58% and -0.02%

What does the source list for `CNC(=O)c1cncc(/C=C/c2ccccc2C)c1`?
inhibition [1]: -0.01%; inhibition [2]: 2.94%; inhibition [3]: -0.34%; inhibition [4]: 0.83%; inhibition [5]: 3.42%; inhibition [6]: 6.01%; inhibition [7]: 2.58%; inhibition [8]: 4.27%; inhibition [9]: -0.48%; inhibition [10]: 1.97%

What does the source list for `COC(=O)Nc1nc2cc(Oc3ccc(NC(=O)Nc4ccccc4)cc3)ccc2[nH]1`?
inhibition [1]: 1.11%; inhibition [2]: 3.26%; inhibition [3]: -0.1%; inhibition [4]: 0.05%; inhibition [5]: 2.4%; inhibition [6]: 2.36%; inhibition [7]: 2.62%; inhibition [8]: 3.88%; inhibition [9]: 2.09%; inhibition [10]: 3.12%

Which inhibition [1] does the source give for `COc1cc(N2CCN(C(C)C)CC2)ccc1Nc1nc(Nc2cccc(F)c2C(=O)O)c2cc[nH]c2n1` here?
Its inhibition is -0.32%.

What about the inhibition [2] of the same compound?
Its inhibition is 1.08%.

What about the inhibition [3] of the same compound?
Its inhibition is -1.28%.

What about the inhibition [4] of the same compound?
Its inhibition is 0.34%.

And the inhibition [5]?
The inhibition was 2.89%.

What about the inhibition [6] of the same compound?
Its inhibition is 3.87%.

What about the inhibition [7] of the same compound?
The inhibition was 0.48%.

And the inhibition [8]?
Its inhibition is 2.67%.

And the inhibition [9]?
The inhibition was 1.22%.

What about the inhibition [10] of the same compound?
The inhibition was 2.81%.

How did the inhibition [1] turn out when `CCS(=O)(=O)c1ccc(OC)c(Nc2ncc(-c3cccc(F)c3)o2)c1` was run?
The inhibition was 4.37%.

And the inhibition [2]?
The inhibition was 2.99%.

What about the inhibition [3] of the same compound?
The inhibition was 0.15%.

And the inhibition [4]?
Its inhibition is 0.78%.

And the inhibition [5]?
The inhibition was 5.29%.

And the inhibition [6]?
The inhibition was 7.75%.

What about the inhibition [7] of the same compound?
Its inhibition is 4.36%.

What about the inhibition [8] of the same compound?
Its inhibition is 5.01%.

What about the inhibition [9] of the same compound?
Its inhibition is 2.77%.

What about the inhibition [10] of the same compound?
Its inhibition is 5.19%.

How did the inhibition [1] turn out when `c1cnn2ncc(-c3ccnc(NCCCN4CCOCC4)n3)c2c1` was run?
Its inhibition is -0.89%.

And the inhibition [2]?
The inhibition was -2.56%.

And the inhibition [3]?
Its inhibition is 0.55%.

And the inhibition [4]?
Its inhibition is 3.84%.

What about the inhibition [5] of the same compound?
The inhibition was 6.61%.

And the inhibition [6]?
The inhibition was 6.41%.

What about the inhibition [7] of the same compound?
The inhibition was 5.88%.

And the inhibition [8]?
Its inhibition is 7.41%.

What about the inhibition [9] of the same compound?
Its inhibition is 2.05%.

What about the inhibition [10] of the same compound?
The inhibition was 2.73%.

Which results are given for `O=C(Nc1n[nH]c2nnc(-c3cccnc3)cc12)C1CC1`?
inhibition [1]: 2.61%; inhibition [2]: -0.69%; inhibition [3]: 0.62%; inhibition [4]: 0.7%; inhibition [5]: -1.47%; inhibition [6]: -0.64%; inhibition [7]: -0.31%; inhibition [8]: 0.76%; inhibition [9]: -0.26%; inhibition [10]: 0.25%

What does the source list for `CCN1CCC(C(=O)Nc2n[nH]c3nnc(-c4cccc(F)c4F)cc23)CC1`?
inhibition [1]: -1.78%; inhibition [2]: 1.74%; inhibition [3]: 0.8%; inhibition [4]: -0.36%; inhibition [5]: -1.22%; inhibition [6]: -2.44%; inhibition [7]: 0.41%; inhibition [8]: 0.26%; inhibition [9]: -0.22%; inhibition [10]: -1.27%
